# Compound activity: PubChem BioAssay, National Center for Advancing Translational Sciences (NCATS)
# The list is not random: actives were taken first. Their share in the collection is about 0.43%.
# GAA glycogen mod: GAA glycogen-cleavage inhibition or activation; Potency, µM (series often up to 76.4 µM), without a hit: top-dose activity change, negative = inhibition, usual class: inhibitors; recombinant GAA, glycogen substrate, Amplex Red glucose oxidase fluorescence; 300,000 tested, 0.38% active; AID 2100;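 note: potency is the fitted concentration of half-maximal effect; 0% = full enzyme reaction and -100% = no-enzyme basal signal; the screen sought inhibitors and activators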
#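 qHTS, 1536-well; enzyme 4 nM final; cpd up to 77 uM; substrate bovine liver glycogen 30 ug; 50 mM citrate/phosphate pH 5.0, 0.01% Tween-20; 37 C, 40 min; Amplex Red detection 45 min RT; Hill fit → AC50.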
# GLA spleen mod: inhibitors or activators of human alpha-galactosidase in spleen homogenate | P06280 | human spleen homogenate, 4MU-alpha-Gal fluorescence, 40 min | Potency, µM (titrated, usually from 80 µM), for the others: at the highest dose activity change, negative = inhibition, most hits filed as inhibitors | 240,000 tested, 0.008% active | AID 2107;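 note: potency is the fitted concentration of half-maximal effect; 0% = enzyme with vehicle and -100% = no enzyme basal signal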
# Target sequence (P06280 32-429 limits assumed): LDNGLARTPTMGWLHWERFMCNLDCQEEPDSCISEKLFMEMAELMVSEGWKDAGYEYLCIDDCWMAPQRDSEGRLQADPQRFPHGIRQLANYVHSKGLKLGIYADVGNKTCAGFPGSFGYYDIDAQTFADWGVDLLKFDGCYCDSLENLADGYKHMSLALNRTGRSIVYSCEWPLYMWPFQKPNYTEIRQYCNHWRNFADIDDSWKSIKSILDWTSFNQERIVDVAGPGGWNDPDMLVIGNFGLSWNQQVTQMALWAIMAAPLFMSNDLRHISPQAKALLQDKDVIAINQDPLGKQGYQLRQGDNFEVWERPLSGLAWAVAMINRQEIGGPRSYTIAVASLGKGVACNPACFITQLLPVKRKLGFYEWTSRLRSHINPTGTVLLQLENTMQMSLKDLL
#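 Spleen homogenate 1 ug + cpd (titration) + 4-MU-alpha-D-galactopyranoside 1 mM; 37C 40 min; 50 mM citrate/phosphate pH 5.0, 0.01% Tween-20; stop pH 10; fluorescence 365/440; AC50 via Hill.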
# GLA inh pH 4.5: blocks human alpha-galactosidase A at pH 4.5; P06280; purified enzyme, 4-MU-alpha-Gal fluorescence, pH 4.5; activity change, negative = inhibition, % at 105 µM; 230,000 tested, under 10 active;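 note: 0% = full activity with enzyme and -100% = basal without enzyme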
# GAA inhib: alpha-glucosidase (human) inhibition; P10253; purified human GAA, 4-MU-alpha-glucoside fluorescence; Potency, µM (top dose mostly 76.9 µM), for inactives: top-dose activity change, negative = inhibition, actives largely listed as inhibitors; 200,000 tested, 0.005% active; AID 1466;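 note: potency is the fitted concentration of half-maximal effect; plate controls were uninhibited enzyme wells for no effect and no-enzyme background for full effect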
#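 Enzyme (4 nM final) mixed with compound (up to 77 uM), then 4-MU-alpha-D-pyranoside (400 uM final) added; 20 min at room temperature, pH 5.0. Reaction stopped at pH 10, fluorescence read, AC50 derived by Hill fit.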
# aGlu spleen mod: inhibits or activates alpha-glucosidase in human spleen homogenate; P10253; human spleen homogenate, 4-MU-alpha-glucoside fluorescence; Potency, µM (doses to about 79.9 µM), for inactives: top-dose activity change, negative = inhibition, most hits filed as inhibitors; 240,000 tested, 0.006% active; AID 2112;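 note: potency is the fitted concentration of half-maximal effect; 0% = enzyme with vehicle and -100% = no enzyme basal signal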
#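 Enzyme source: human spleen homogenate, 1 ug/well. Buffer 50 mM citric acid/K phosphate pH 5.0, 0.01% Tween-20. 4-MU-alpha-glucoside 1 mM; 37 C x 40 min; NaOH/glycine stop; fluorescence.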
# N370S GC mod: inhibits or activates N370S mutant glucocerebrosidase. P04062. N370S GC spleen homogenate, 4MU-glucoside fluorescence. Potency, µM (doses to about 59.4 µM), without a hit: at the top dose activity change, negative = inhibition, actives largely listed as inhibitors. 330,000 tested, 0.092% active;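 note: potency is the fitted concentration of half-maximal effect; 0% = full enzyme activity and -100% = no enzyme basal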
# Numbers without * were called inactive; ? = inconclusive; / = no result given; [ ] = another dose, or the depositor's remark. Calls come from the whole dose curve; as a rule, active = well fitted curve in the direction sought with a large enough effect; inconclusive = small, poorly fitted or top-dose-only effect, or another doubt; inactive = no such curve, though single readings can be large; an effect the other way counts as inactive or inconclusive.
SMILES,GAA glycogen mod,GLA spleen mod,GLA inh pH 4.5,GAA inhib,aGlu spleen mod,N370S GC mod
CC(C)(C)NC(=O)C(c1ccncc1)N(Cc1cccs1)C(=O)c1csnn1 (centres undefined),?,-2%,5,/,-2%,14%
COc1ccc(C)cc1NC(=O)C1CCN(S(C)(=O)=O)CC1,35µM*,/,/,/,/,-1%
C#CCOCCOCCOCCNc1nc(N2CCN(C(=O)CCCCCCCCCCNC(=O)[C@H](CCCCN)n3cc(C)nn3)CC2)nc(N2CCN(C(=O)CCCCCCCCCCNC(=O)[C@@H]([C@H](C)CC)n3cc(CCCCCN)nn3)CC2)n1,/,/,/,/,/,18µM*
CNc1nc(Cl)nc2c1ncn2CC(COC(=O)C(C)(C)C)COC(=O)C(C)(C)C,/,-13%,/,/,-6%,-16%
CCN(CC)C(=O)c1sc(NC(=O)C(C)Sc2nc(-c3ccccc3)cc(C(F)(F)F)n2)c(C(=O)OC)c1C (centres undefined),6%[76.3 µM],/,/,/,/,/
Cc1ccc(-c2nc3ncccn3c2Nc2ccccc2C)o1,?,-2%,-6,-6%,-4%,-11%
Brc1ccc2nc(-c3cccs3)c(NCC3CCCO3)n2c1 (centres undefined),6.3µM*,9%,-8,4%,2%,?
O=[N+]([O-])/C(=C\Nc1ccccc1Cl)S(=O)(=O)c1ccccc1,-11%,14%,9,6%,-6%,16%
O=c1[nH]ncc(N/N=C\c2ccc(O)cc2O)c1Cl,2.5µM*,-1%,-13,-10%,-11%,-13%
CCOC(=O)/C(=N\Nc1cccc(C(F)(F)F)c1)N1CCOCC1,?,2%,-3,-4%,-2%,-2%
O=[N+]([O-])c1cc(-c2nnc(Nc3ccc(O)cc3)c3ccccc23)ccc1N1CCOCC1,16µM*,-3%,-4,-4%,-1%,?
CN(CCCNC(=O)Cn1ncc2c([nH]c3ccccc32)c1=O)Cc1ccccc1,10%[76.3 µM],/,/,/,/,/
COc1ccc(Nc2nc(C)c(-c3ccccc3)s2)cc1,14µM*,3%,-4,-9%,-2%,-7%
CN1CC(O)C2=CC(=O)C(=O)C=C21 (centres undefined),/,0%,/,/,11%,-8%
COc1ccc(OC)c(NC(=O)Nc2ccccc2C)c1,2%,4%,0,?,3%,2%
COC(=O)Cn1cnc2c(nnn2-c2ccc(F)cc2)c1=O,15%[76.3 µM],/,/,/,/,4%
CCOc1ccc(NC(=S)NNC(=O)c2ccc(Br)cc2)cc1,40µM*,-1%,3,-5%,1%,-12%
Oc1ccc2ccccc2c1C1Nc2cccc3cccc(c23)N1,10µM*,1%,2,-4%,-1%,-22%
Cc1c(N=Cc2ccco2)c(=O)n(-c2ccccc2)n1C,10µM*,-4%,8,3%,-15%,11%
Cc1ccc(Nc2c(-c3ccc(N(C)C)cc3)nc3ncccn23)cc1,-23%,2%,0,-4%[15.4 µM],8%,-1%
Oc1ccc(-c2nc3ncccn3c2Nc2ccc3c(c2)OCO3)cc1,25µM*,-8%,-6,5%,-6%,3%
Cc1ccc(-n2c(=O)c3c(c4cc(C)ccc4n3C)n(CC(=O)NCc3ccccc3)c2=O)cc1,-2%[76.3 µM],/,/,/,/,/
CC1(C)Nc2ccc(O)cc2-c2c1ssc2=S,40µM*,-1%,-8,2%,4%,-11%
COc1ccccc1NC(=O)CN(c1cc(C)cc(C)c1)S(=O)(=O)c1c(C)[nH]c(=O)[nH]c1=O,-11%[76.3 µM],/,/,/,/,/
COc1ccc(/C=N/Nc2nonc2N)c(OC)c1,35µM*,-11%,-2,-2%,3%,-19%
SMILES,GAA glycogen mod,GLA spleen mod,GLA inh pH 4.5,GAA inhib,aGlu spleen mod,N370S GC mod
CCOc1ccc(C(C)=O)cc1COc1ccc(-c2nnco2)cc1,/,/,/,/,/,11µM*
CN(C)c1nc(-c2cccnc2)nc2ccccc12,/,28µM*,/,/,-6%,8%
c1cncc(-c2nccc(NCc3cccs3)n2)c1,/,-5%,/,/,5%,-26%
O=C1Cc2cc(S(=O)(=O)N3CCN(c4cccc(C(F)(F)F)c4)CC3)ccc2N1,9.5µM*,/,/,/,/,/
O=c1[nH][nH]cc1C=Nc1ccccc1O,?,-2%,-6,6%,-20%,7%
CC1(C)C([N+](=O)[O-])C(c2ccc(F)cc2)NC(c2ccc(F)cc2)C1[N+](=O)[O-] (centres undefined),-3%,5%,-8,/,1%,7%
O=C(Nc1ccc(Cl)c(Cl)c1)N(CCCN1CCOCC1)Cc1cccs1,4%,6%,-2,-5%,4%,13µM*
CCOC(=O)N1CCc2c(sc(N)c2C#N)C1,?,-2%,6,/,-2%,13%
CCOC(=O)c1c(/N=C/c2ccc(O)cc2O)sc2c1CCC2,35µM*,-9%,-15,2%,-12%,-15%
Cc1ccc(OCCSc2nc3ccccc3n2CC(=O)NC(C)C)cc1,-13%[76.3 µM],/,/,/,/,/
CCn1c(SCC(=O)Nc2cc(C)ccc2F)nnc1-c1ccccc1O,14%[76.3 µM],/,/,/,/,/
Brc1ccc2nc(-c3ccncc3)c(NC3CCCC3)n2c1,9.9µM*,7%,?,-14%,2%,-16%
COC(=O)c1cccc(-n2c(CCC(=O)O)ccc2-c2ccc(OC)cc2)c1,15%[76.3 µM],/,/,/,/,/
O=C(Nc1ccccc1F)c1oc2ccccc2c1NC(=O)c1c(F)cccc1F,2%[76.3 µM],/,/,/,/,/
Cc1ccccc1-c1nccc(NCc2cccs2)n1,/,-5%,/,/,4%,4.5µM*
Nc1nonc1N/N=C/c1c(O)ccc2ccccc12,9.9µM*,6%,-8,?,-2%,-4%
COc1ccc(NC(=S)NNc2ccc(S(=O)(=O)Nc3ccccc3C(=O)O)cc2[N+](=O)[O-])cc1,25µM*,8%,-27,/,-1%,-11%
